# PubChem BioAssay (Tox21)
# Inconclusive results are not listed. A number with no mark means an inactive call. Where a SMILES comes first, the peptide text is derived from it. [ ]: non-standard residue; d: D form. pGlu = O=C1CC[C@@H](C(=O)O)N1
# Target: Estrogen receptor beta (Homo sapiens) (UniProt Q92731)
# Assay: qHTS assay to identify small molecule agonists of the estrogen receptor beta (ER-beta) signaling pathway (AID 1259377; active = well fitted activation curve with a large enough effect in the signal ratio in the repeat runs, not every such curve was filed as active; the % refers to the signal ratio)
# Details: ER-beta-UAS-bla HEK293T, beta-lactamase FRET ratio, 16 h; series mostly up to 92.4 µM; activation: at the top concentration
# In short: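 A UAS-controlled beta-lactamase reporter in ER-beta-UAS-bla HEK293T cells reports receptor activation. Compounds act for 16 hr at 37C in 2% charcoal-stripped serum, and a FRET substrate is read by fluorescence after 2 hours.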
# % is scaled to controls: 0 for no effect and ±100 for the full control effect.
# Sequence of Estrogen receptor beta (Homo sapiens) (Q92731 whole entry, looked up): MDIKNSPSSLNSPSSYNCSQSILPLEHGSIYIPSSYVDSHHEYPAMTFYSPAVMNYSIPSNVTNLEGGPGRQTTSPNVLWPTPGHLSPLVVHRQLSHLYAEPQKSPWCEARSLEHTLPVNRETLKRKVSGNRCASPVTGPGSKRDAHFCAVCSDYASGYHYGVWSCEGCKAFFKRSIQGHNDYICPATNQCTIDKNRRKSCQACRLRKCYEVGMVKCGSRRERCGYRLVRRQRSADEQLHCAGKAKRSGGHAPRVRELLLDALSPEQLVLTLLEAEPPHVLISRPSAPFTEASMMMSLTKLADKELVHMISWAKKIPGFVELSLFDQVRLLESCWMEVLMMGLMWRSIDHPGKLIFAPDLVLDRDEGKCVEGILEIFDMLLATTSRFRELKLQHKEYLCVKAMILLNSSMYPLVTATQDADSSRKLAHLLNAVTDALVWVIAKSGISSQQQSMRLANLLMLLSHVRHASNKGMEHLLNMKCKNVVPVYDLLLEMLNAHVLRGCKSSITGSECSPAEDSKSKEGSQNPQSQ
row,Structure (SMILES),activation
1,CN(C)CCCN(C)CCCN(C)C,8.65%
2,O=S(=O)(O)c1cc(O)c(O)c(S(=O)(=O)O)c1,8.86%
3,O=[N+]([O-])c1cncn1CCN1CCOCC1,-2.21% [at 42.5 µM]
4,CCOC(=O)OC(C)OC1=C(C(=O)Nc2ccccn2)N(C)S(=O)(=O)c2ccccc21 (stereo unspecified),0.706% [at 42.5 µM]
5,CCC(C)(CCCC(C)C)OC(C)=O (stereo unspecified),-1.28%
6,CC1(C)[C@@H]2CC[C@@]1(C)[C@H](O)C2,-0.405%
7,CCN[C@H]1C[C@H](C)S(=O)(=O)c2sc(S(N)(=O)=O)cc21,1.39% [at 42.5 µM]
8,O=CN(CCO)CCO,4.39%

# Target: Estrogen receptor beta (Homo sapiens) (UniProt Q92731)
# Assay: qHTS assay to identify small molecule antagonists of the estrogen receptor beta (ER-beta) signaling pathway (AID 1259378; active = well fitted inhibition curve with a large enough effect in the signal ratio in the repeat runs, not every such curve was filed as active; the % refers to the signal ratio)
# Details: ER-beta-UAS-bla HEK293T, beta-lactamase FRET ratio, 16 h; series mostly up to 92.4 µM; activity, negative = inhibition: at the top concentration
# In short: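 Antagonist mode: compounds added to beta-lactamase reporter HEK293T ER-beta-UAS cells stimulated with E2 (1nM final), 16 hr at 37C. LiveBLAzer B/G FRET substrate, 2 hours room temperature, fluorescence read-out.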
row,Structure (SMILES),"activity, negative = inhibition"
1,CC1(C)OC[C@@H](COC(=O)CCc2ccc(OC[C@@H](O)CNCCNC(=O)N3CCOCC3)cc2)O1,-5.56% [at 42.5 µM]
2,CCC(C(=O)NC(=O)NC(C)=O)c1ccccc1 (stereo unspecified),5.55% [at 42.5 µM]
3,CC(C)(N)C#N,-19.4%
4,CN1C(C)(C)CC(O)CC1(C)C,3.12%
5,O=C(c1ccccc1)C1(O)CCCCC1,-1.39%
6,[O-][n+]1cccc(CO)c1,-1.58% [at 42.5 µM]
7,CCNC(=O)[C@@H]1CCCN1C(=O)[C@H](CCCN=C(N)N)NC(=O)[C@H](CC(C)C)NC(=O)CNC(=O)[C@H](Cc1ccc(O)cc1)NC(=O)[C@H](CO)NC(=O)[C@H](Cc1c[nH]c2ccccc12)NC(=O)[C@H](Cc1cnc[nH]1)NC(=O)[C@@H]1CCC(=O)N1 ([pGlu]HWSYGLRP-NHEt),3.26% [at 42.5 µM]
8,CC(C)CC(C)(N)C#N (stereo unspecified),2.76%
9,O=C(O)CCSCCC(=O)O,-5.5%
10,CC(COc1ccccc1)NN (stereo unspecified),-2.01% [at 42.5 µM]
11,C=CC(=O)OCCCl,0.457%
12,NS(=O)(=O)Cc1noc2ccccc12,2.61% [at 42.5 µM]
13,CCNS(=O)(=O)c1ccc(C)cc1,5.12%
14,CC(=O)NC(=O)c1ccccc1O,0.149% [at 42.5 µM]
15,OCCCCCO,-13.9%
16,O=C(CO)[C@@H](O)[C@H](O)[C@H](O)CO,4.13%
17,C=CC(C)(CCC=C(C)C)OC(=O)CC (stereo unspecified),9.51%
18,CN(C)[C@@H]1C(=O)C(C(=O)NCN2CCCC2)=C(O)[C@@]2(O)C(=O)C3=C(O)c4c(O)cccc4[C@@](C)(O)C3C[C@@H]12 (stereo partly specified),5.25% [at 42.5 µM]
19,Clc1cc(Cl)cc(Cl)c1,12.5%

row,Structure (SMILES),"activity, negative = inhibition"
1,O=C1CCCCCCCCCCCCCCO1,-6.26%
2,CCCO[Si](OCCC)(OCCC)OCCC,18.5%
3,C=COCC1CCC(COC=C)CC1 (stereo unspecified),0.946%
4,O=Cc1cccc(Br)c1,-13.5%
5,C[N+](C)(CCOc1ccccc1)Cc1cccs1,14.5% [at 42.5 µM]
6,CN1CCC(=C2c3ccccc3CCc3cccnc32)CC1,-16.5% [at 42.5 µM]
7,CCCCc1ccc2c(n1)[C@@H](c1ccc(OC)cc1C[C@H](C)C(=O)O)[C@H](C(=O)O)[C@H]2c1ccc2c(c1)OCO2,-16.5%
8,CC(=O)c1ccc2ccccc2c1,1.29%
9,CC(C)c1ccc2ncccc2c1,0.115%
10,c1ccc(Cc2ccccc2)cc1,2.43%
11,C=C(C)C(=O)OCC1CCCO1 (stereo unspecified),6.99%
12,CN(C)CCCN(C)CCCN(C)C,11%
13,O=S(=O)(O)c1cc(O)c(O)c(S(=O)(=O)O)c1,-11.9%
14,O=[N+]([O-])c1cncn1CCN1CCOCC1,-2.99% [at 42.5 µM]
15,CCOC(=O)OC(C)OC1=C(C(=O)Nc2ccccn2)N(C)S(=O)(=O)c2ccccc21 (stereo unspecified),-6.13% [at 42.5 µM]
16,CCC(C)(CCCC(C)C)OC(C)=O (stereo unspecified),16.2%
17,CC1(C)[C@@H]2CC[C@@]1(C)[C@H](O)C2,0.606%
18,CCN[C@H]1C[C@H](C)S(=O)(=O)c2sc(S(N)(=O)=O)cc21,7.57% [at 42.5 µM]
19,O=CN(CCO)CCO,-7.19%
